Compounds with a hit are over-represented: about 3.1% of the library has one in this group of screens.
Tau FP inhib – blocks human tau fibril formation measured by polarization; AID 1468; 0.39% of 280,000 active; Potency, µM (top dose mostly 57.7 µM), without a hit: at the highest dose activity, negative = inhibition, hits mostly inhibitors; K18 P301L tau heparin fibrillization, Alexa594 FP, 6 h; also: nearly all actives have a fitted effect of over 55% in size
Target sequence (P10636 561-689 P618L limits assumed): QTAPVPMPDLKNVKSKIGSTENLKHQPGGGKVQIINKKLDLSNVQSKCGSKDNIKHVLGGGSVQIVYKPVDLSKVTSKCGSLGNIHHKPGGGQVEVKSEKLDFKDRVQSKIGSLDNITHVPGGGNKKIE
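Compound effects on tau fibrillization are measured by Alexa 594 fluorescence polarization (ex 555, em 632 nm). K18 P301L tau is used at 15 uM with 0.24 uM labeled tracer, and 20 uM heparin induces aggregation over 6 hr at 37 C.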
Tau ThT inhib – blocks human tau fibril formation measured by thioflavin T; 2.1% of 270,000 active; P10636; recombinant tau K18 P301L, heparin-induced fibrillization, ThT fluorescence; Potency, µM (doses to about 57.4 µM), without a hit: at the highest dose activity, negative = inhibition, most hits filed as inhibitors; also: nearly all actives have a fitted effect of over 55% in size
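Using a mix of unlabeled (15 uM) and Alexa 594-labeled (0.24 uM) tau K18 P301L, heparin-triggered fibrillization over 6 hr at 37 C was scored by ThT fluorescence.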
TexasRed fluor – alters Texas Red total fluorescence, flagging assay interference; TRb/SRC2 Texas Red total fluorescence interference; Potency, µM (titrated, usually from 106 µM), for the others: top-dose fluorescence change, negative = quenching; 0.29% of 280,000 active; AID 1479; active = well fitted curve in either direction with a large enough effect; inconclusive = small, poorly fitted or top-dose-only effect
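Human TRb ligand-binding domain at 0.6 uM with 20 nM Texas Red SRC2 peptide in Tris buffer containing 1 uM T3 and 5% DMSO, incubated with compound 5 h at ambient temperature. Total fluorescence (555/632 nm) calculated as parallel + 2 × perpendicular.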
TRb SRC2 PPI – TRbeta-SRC2 interaction inhibition | P10828 | TRbeta-SRC2 peptide binding, fluorescence polarization; receptor liganded with 1 µM T3 | Potency, µM (doses to about 106 µM), inactives show at the highest dose activity change, negative = inhibition, usual class: inhibitors | 0.065% of 280,000 active;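 also: plate controls were bound peptide for no effect and peptide without receptor for full effect; nearly all actives have a fitted effect of over 50% in size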
Target sequence (P10828 whole entry, looked up): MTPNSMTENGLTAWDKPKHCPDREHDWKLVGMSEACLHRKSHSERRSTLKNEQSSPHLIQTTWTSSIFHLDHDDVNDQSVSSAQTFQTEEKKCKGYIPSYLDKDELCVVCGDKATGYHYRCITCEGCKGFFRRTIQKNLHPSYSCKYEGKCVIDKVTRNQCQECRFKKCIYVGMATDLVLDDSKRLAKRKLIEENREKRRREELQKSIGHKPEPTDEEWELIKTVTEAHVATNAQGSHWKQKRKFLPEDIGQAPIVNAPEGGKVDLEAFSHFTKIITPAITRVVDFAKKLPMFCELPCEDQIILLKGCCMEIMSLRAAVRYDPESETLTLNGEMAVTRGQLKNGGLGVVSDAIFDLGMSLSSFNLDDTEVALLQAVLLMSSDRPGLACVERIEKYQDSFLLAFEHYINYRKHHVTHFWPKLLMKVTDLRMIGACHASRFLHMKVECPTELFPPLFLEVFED
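Read-out is fluorescence polarization (555 nm excitation, 632 nm emission) of a Texas Red SRC2 coactivator peptide; loss of signal reflects blocked binding to human TRb ligand-binding domain in the presence of 1 uM T3.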
Tau fluor cs – counter-screen for tau fibril formation inhibitors; AID 1463; 0.93% of 280,000 active; tau K18 P301L Alexa594 fluorescence, heparin fibrillization; Potency, µM (titrated, usually from 57.7 µM), without a hit: at the highest dose activity change, negative = decrease; also: nearly all actives have a fitted effect of over 55% in size
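Human tau K18 P301L (15 uM unlabeled, 0.24 uM Alexa 594-labeled) in 100 mM sodium acetate pH 7 with 20 uM heparin, 6 hr at 37 C. ThT 30 uM added, 1 hr ambient; Alexa 594 FP and total fluorescence read at 555/632 nm.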
Numbers without * were called inactive; ? = inconclusive; . = not tested or not shown; [ ] = dose if it differs, or a comment. Unless noted, calls follow the shape of the dose curve; as a rule, active = well fitted curve in the direction sought with a large enough effect; inconclusive = small, poorly fitted or top-dose-only effect, or another doubt; inactive = no such curve, though single readings can be large; an effect the other way counts as inactive or inconclusive. Unless noted, % is scaled to controls: 0 for no effect and ±100 for the full control effect; potency is read from the fitted curve at half-maximal effect.

SMILES	Tau FP inhib	Tau ThT inhib	TexasRed fluor	TRb SRC2 PPI	Tau fluor cs
Cc1ccc(/C=N/n2c(C)nc3ccccc3c2=O)o1	0%	-6%	-5%	-3%	-6%
CN(/C=C/c1c([N+](=O)[O-])c(=O)n(C)c(=O)n1C)c1ccccc1	10%[2.34 µM]	5%	-4%	-6%	3%
CN=CC1=C(O)CC(C)(C)CC1=O	0%	-3%	-4%	-16%	0%
Cc1ccccc1Nc1c(-c2c[nH]c3ccccc23)nc2ccccn12	4%	-13%	1%	-4%	?
COc1cccc(NC(=O)CSc2nc3c([nH]c4ccccc43)c(=O)n2-c2ccccc2)c1	-18%	-4%	-1%	-5%	?
NCCNC(=O)c1ccc(Cl)cn1	.	.	1%	0%	.
Cc1cc(C(=O)Nc2sc3c(c2C#N)CCCC3)no1	-2%	-20%	2%	-2%	-9%
CN1CCc2c(sc3c2C(=O)NC(c2ccccc2)N3)C1 (stereo unspecified)	?	?	16%	-14%	1%
Cc1cc(/C=C2\SC(=S)N(C)C2=O)c(C)n1-c1cccc(O)c1	-11%	7.9µM*	-2%	-2%	10µM*[quencher]
COc1ccc(-c2cc(C(F)(F)F)c3c(n2)sc2c(O)cc(=O)[nH]c23)c(OC)c1	-1%	14µM*	0%	-2%	-21%
CC(C)C(NS(=O)(=O)c1c(Cl)cccc1Cl)C(=O)OCC(=O)c1c[nH]c2ccccc12 (stereo unspecified)	?	5%	0%	21%	8.9µM*[quencher]
COc1cc2c(C#N)c(N3CCc4ccccc4C3)nc(N)c2c(N)n1	1%	?	-1%	-3%	14µM*[quencher]
CNC(=O)C1CCC(Cn2c(=O)c3sccc3n(CC(=O)NCc3ccc(F)cc3)c2=O)CC1 (stereo unspecified)	-10%	-2%	4%	4%	-3%
Cc1ccc(-c2[nH]nc(N)c2N=Nc2ccccc2C)cc1	-5%	16µM*	0%	-2%	11µM*[quencher]
Oc1c(/C=N/Nc2cccc3cccnc23)ccc2ccccc12	9%	?	9%	-24%	?
COc1cccc(-c2cnc(NCc3cc(Cl)ccc3O)n2C)c1	15%	?	-4%	-11%	20µM*[quencher]
Cc1cc([N+](=O)[O-])ccc1NCc1ccccc1	-6%	?	-1%	-11%	-22%
N#C/C(=C\c1ccc(Sc2ccccc2)o1)c1nc2ccccc2[nH]1	?	3%	-11%	2%	-27%
CCCCOc1ccc(NC(=O)CSc2ccc(C(=O)O)cn2)cc1	3%	1%	-1%	-1%	0%
Cc1ccc(-n2ncc(C(=O)NCCCN3CCN(c4cccc(Cl)c4)CC3)c2-n2cccc2)cc1	17%	?	0%	0%	-22%
Nc1c(N2CCOCC2)cc(Cl)c2nonc12	?	16µM*	-1%	?	-25%
Cc1[nH]c2ccccc2c1C1=NNC(=Nc2ccc(F)cc2)SC1	?	14µM*	-1%	-1%	11µM*[quencher]
Fc1ccc(N=C2NN=C(c3cc(F)ccc3F)CS2)cc1	?	13µM*	?	-5%	?
O=c1c2c([N+](=O)[O-])cc([N+](=O)[O-])cc2sn1-c1ccc(Br)cc1	22µM*	14µM*	5%	4%	?
O=C(O)c1cccc(N/N=C/c2ccc(-c3ccccc3)cc2)c1	-6%	14µM*	-2%	0%	?
SMILES	Tau FP inhib	Tau ThT inhib	TexasRed fluor	TRb SRC2 PPI	Tau fluor cs
COc1ccc(N/N=C(/N=Nc2nc(C)cc(=O)[nH]2)c2ccccc2)cc1	3%	4.5µM*	2%	-7%	?
NC(=O)C1(NC(=O)[C@@H]2CC3(CC(c4cccc(NC(=O)c5cc([N+](=O)[O-])cc([N+](=O)[O-])c5)c4)=NO3)CN2C(=O)c2ccccc2)CC1 (stereo partly specified)	?	-13%	1%	-11%	25µM*[quencher]
CN(C)S(=O)(=O)c1ccc(C(=O)NCCN2C(=O)S/C(=C\c3cccnc3)C2=O)cc1	-3%	2%	-2%	-7%	3%
COc1ccc(-n2c(O)c(C=Nc3ccccc3)c3ccccc3c2=O)cc1	-6%	-5%	-4%	2%	-11%
Cc1ccc(C(C)C)c(OCCSc2nc(-c3cccs3)nc3cc(=O)[nH]n23)c1	-13%	-17%	-1%	-7%	-13%
CCOC(=O)/C(C#N)=C1/C=CN(Cc2ccccc2)C=N1	2%	1%	-2%	1%	1%
COC(=O)c1c(Cl)c2n3ccccc3c(C)c(-c3ccccc3)c-2c1C(=O)OC	?	7.9µM*	9%	-9%	?
C[C@@](N)(Cc1ccc(O)c(O)c1)C(=O)O	?	4.5µM*	?	-1%	?
COc1ccc(OC)c(N2C(=O)C(Cl)=C(N3CCOCC3)C2=O)c1	25µM*	14µM*	-5%	4%	?
O=C(CCC1N=C2c3ccccc3N=C(SCc3cccc(F)c3)N2C1=O)NCCc1ccccc1 (stereo unspecified)	0%	?	-17%	4%	-4%
CCSc1nc2ccccc2n1C(=O)/C=C/c1ccc(OC)c(OC)c1	7.9µM*	7.9µM*	0%	-4%	-23%
COc1cc(CN(C(=O)COc2ccc(C)c(C)c2)c2ccccn2)cc(OC)c1OC	9%	1%	-14%	3%	2%
Nc1nc2c(c(=O)[nH]1)C(c1cccc3ccccc13)C1=C(N2)c2ccccc2C1=O (stereo unspecified)	-10%	10µM*	-7%	2%	?
O=C(COc1ccc2ccccc2c1)NC1CC(=O)N(c2cccc(F)c2)C1 (stereo unspecified)	-7%	-14%	0%	6%	-21%
CCOc1ccccc1CNC(=O)CN1C(=O)CCn2nc(-c3cn(C)c4ccccc34)cc21	14%	?	-7%	-2%	-11%
COc1cccc(/C=C/C(=O)c2cccc([N+](=O)[O-])c2)c1	?	?	-4%	7%	?
COc1cccc(Nc2nc3ccc(OC)cc3s2)c1	7%	13µM*	0%	-4%	13µM*[quencher]
CCN=c1scc(-c2cccs2)n1/N=C/c1cc(OC)ccc1O	?	?	-2%	5%	?
Cc1ccc(-n2ncc(C(=O)Nc3ccc4c(c3)OCO4)c2C2CCN(C(=O)OC(C)(C)C)CC2)c(C)c1	4%	?	1%	7%	?
CN(C)c1ccc(/C=C/c2nc(-c3ccccc3O)n(-c3ccccc3)n2)cc1	?	?	-19%	-1%	?
COc1ccc(S(=O)(=O)n2nc(-c3ccc(Cl)cc3)cc2N)cc1OC	-12%	-14%	-4%	-7%	16µM*[quencher]

Screening data: PubChem BioAssay, National Center for Advancing Translational Sciences (NCATS)
